Reference: PubChem BioAssay (NCI)
About 79,000 compounds went through this panel and 15% of them were active in at least one assay; those are over-represented in the sample as a whole. A number with no mark means an inactive call. Active and inactive are the calls of the source. No stated cut-off is given here; in the data, active means growth inhibition above about 70%; inactive means the rest.

Assays:
[1] = NCI Yeast Anticancer Drug Screen. Data for the rad50 strain (AID 155);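 further: 0% = growth of vehicle-only cultures of the same strain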; settings: S. cerevisiae rad50 strain growth inhibition, stronger effect = higher value
How it was run: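 Relative growth inhibition (compound vs vehicle) was measured in yeast with a defined repair-gene alteration.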

[2] = NCI Yeast Anticancer Drug Screen. Data for the mec2-1 strain (AID 157); settings: S. cerevisiae mec2-1 strain, stronger effect = higher value
How it was run: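 mec2-1 yeast strain, carrying an alteration in DNA damage repair or cell cycle control, was exposed to compounds; growth inhibition was measured relative to vehicle-treated controls.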

[3] = NCI Yeast Anticancer Drug Screen. Data for the sgs1 mgt1 strain (AID 161);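 further: 0% = growth of cultures given vehicle only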; settings: S. cerevisiae sgs1 mgt1 strain, stronger effect = higher value
How it was run: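 Yeast cells carrying a defined DNA-repair defect were exposed to test compounds. Growth inhibition was measured relative to vehicle-treated controls.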

[4] = NCI Yeast Anticancer Drug Screen. Data for the cln2 rad14 strain (AID 165);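 further: 0% = growth equal to vehicle treated cultures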; settings: S. cerevisiae cln2 rad14 strain, stronger effect = higher value
How it was run: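 Yeast carrying cln2 and rad14 alterations (cell cycle control and DNA damage repair) were exposed to compounds. Growth inhibition was measured against vehicle-treated controls.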

[5] = NCI Yeast Anticancer Drug Screen. Data for the bub3 strain (AID 167); settings: S. cerevisiae bub3 mutant strain, stronger effect = higher value
How it was run: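 Screening used yeast with an engineered genetic alteration affecting cell cycle control. Compound-exposed cultures were compared with vehicle cultures, and reduced growth was taken as inhibition.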

[6] = NCI Yeast Anticancer Drug Screen. Data for the mlh1 rad18 strain (AID 175); settings: S. cerevisiae mlh1 rad18 strain growth inhibition, stronger effect = higher value
How it was run: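 Growth inhibition of the yeast strain was measured after compound exposure and expressed relative to vehicle-treated controls. The strain carries defined defects in DNA damage repair.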

[7] = at 5.0 µM (retest, dose inferred, filed as 0.5)
[8] = at 50.0 µM (retest, dose inferred, filed as 5.0)

| SMILES | growth inhibition [1, 7] | growth inhibition [1, 8] | growth inhibition ([1]; at 50.0 µM) | growth inhibition [2, 7] | growth inhibition [2, 8] | growth inhibition ([2]; at 50.0 µM) | growth inhibition [3, 7] | growth inhibition [3, 8] | growth inhibition ([3]; at 50.0 µM) | growth inhibition [4, 7] | growth inhibition [4, 8] | growth inhibition ([4]; at 50.0 µM) | growth inhibition [5, 7] | growth inhibition [5, 8] | growth inhibition ([5]; at 50.0 µM) | growth inhibition [6, 7] | growth inhibition [6, 8] | growth inhibition ([6]; at 50.0 µM) |
| --- | --- | --- | --- | --- | --- | --- | --- | --- | --- | --- | --- | --- | --- | --- | --- | --- | --- | --- |
| COc1ccc(/C(O)=C/c2nc3ccc([N+](=O)[O-])cc3[nH]c2=O)cc1 | 12% | 70% (active) | 78.9% (active) | 1% | 57% | 49.5% | -2% | 67% | 92.6% (active) | 3% | 77% (active) | 80.7% (active) | 2% | 46% | 26.9% | 2% | 68% | 90.8% (active) |
| CS(=O)(=O)C(c1nc2nnc(NC(=O)Nc3ccc(Cl)cc3)n2[nH]c1=O)c1nc2nnc(NC(=O)Nc3ccc(Cl)cc3)n2[nH]c1=O | -14% | 11% | 32.2% | -20% | 23% | 74.5% (active) | 1% | -7% | 24.6% | -36% | 3% | 30.6% | -41% | 19% | 71.3% (active) | -19% | 32% | 62.5% |
| COC1OC2COC(c3ccccc3)OC2C(NC(=S)SCc2ccccc2)C1O (configuration not stated) | -3% | 98% (active) | 99.4% (active) | 0% | 98% (active) | 99.3% (active) | -1% | 98% (active) | 99.5% (active) | 3% | 98% (active) | 99.5% (active) | 0% | 99% (active) | 99.2% (active) | 7% | 98% (active) | 99% (active) |
| CCC(C)NC(=S)N/N=C(\C)c1ccccn1 (configuration not stated) | 20% | 100% (active) | 78% (active) | 19% | 99% (active) | 85.7% (active) | 5% | 98% (active) | 90.6% (active) | 33% | 100% (active) | 90% (active) | 0% | 100% (active) | 90.5% (active) | 39% | 99% (active) | 89.2% (active) |
| CC(=O)OC1SC(C)(C)n2c1nc1ccccc1c2=O (configuration not stated) | 1% | 56% | 44.1% | -5% | 53% | 23.7% | 6% | 51% | 41% | -8% | 43% | 69.4% | 1% | 39% | 18.8% | 2% | 50% | 72% (active) |
| Clc1ccc([O][In]([O]c2ccc(Cl)cn2)[O]c2ccc(Cl)cn2)nc1 | 1% | 1% | 68.2% | 8% | 8% | 72% (active) | -1% | -1% | 56% | -4% | -4% | 38.9% | -26% | -26% | 48.2% | -5% | -5% | 53.8% |
| BrC1=CC(Br)=C2N=C(C(Br)(Br)Br)N=C3N=C(C(Br)(Br)Br)N=C1N32 | 27% | 97% (active) | 99% (active) | 15% | 98% (active) | 99.5% (active) | 20% | 99% (active) | 99.8% (active) | 5% | 97% (active) | 98.2% (active) | 0% | 97% (active) | 99.2% (active) | 30% | 97% (active) | 99% (active) |
| CC1=C(C(=O)Nc2ccccc2)C(c2ccc(C(C)C)cc2)C(C(=O)Nc2ccccc2)=C(C)N1 | 0% | 94% (active) | 97.5% (active) | -3% | 91% (active) | 94.6% (active) | 0% | 94% (active) | 47.6% | -13% | 94% (active) | 90.8% (active) | 2% | 93% (active) | 91% (active) | -3% | 90% (active) | 96.2% (active) |
| COc1ccc2c(c1)C(=O)C[C@@H]1[C@](C)(C#N)CCC[C@]21C | 3% | 31% | 47.1% | 3% | 2% | -4.95% | 3% | 19% | 33.4% | 5% | 10% | -2.7% | 5% | 34% | 69.8% | 7% | 13% | 47.7% |
| COc1cccc(NC(=S)NC(Cc2ccccc2)c2ccccc2)c1 (configuration not stated) | -7% | 88% (active) | 80.2% (active) | -10% | 88% (active) | 74.1% (active) | -7% | 90% (active) | 83.9% (active) | 19% | 88% (active) | 70% (active) | -2% | 90% (active) | 77.2% (active) | -7% | 88% (active) | 72.4% (active) |
| Nc1ccc(S(=O)(=O)Nc2ccccc2)cc1 | -4% | 42% | -7.35% | 7% | 7% | -9.35% | -1% | 3% | 26.1% | 0% | -6% | 50.7% | 37% | -1% | -2.1% | 0% | 4% | 4.25% |
| CCCCCCCCCCCCCCCCCC[n+]1cccc(C(=O)c2ccccc2)c1 | 58% | 99% (active) | 99.3% (active) | 92% (active) | 100% (active) | 99.5% (active) | 97% (active) | 99% (active) | 99.5% (active) | 56% | 98% (active) | 97.3% (active) | 68% | 99% (active) | 98.7% (active) | 98% (active) | 99% (active) | 99.5% (active) |
| Nc1nc(Cl)cc(NCC2(CO)CC(CCCc3ccccc3)C2)n1 (configuration not stated) | 25% | 26% | -8.3% | 10% | 7% | -6.6% | 6% | 12% | -26.5% | 13% | 12% | -1.55% | 15% | 17% | -8.75% | 23% | 22% | -48.1% |
| O=C(O)/C(=C/c1ccccc1)c1ccccc1.[Ag] | 99% (active) | 99% (active) | 99.4% (active) | 100% (active) | 99% (active) | 94.5% (active) | 100% (active) | 100% (active) | 99.3% (active) | -14% | 99% (active) | 78.8% (active) | 100% (active) | 98% (active) | 93.7% (active) | 99% (active) | 99% (active) | 99.4% (active) |
| O=C(Cc1nc2ccc([N+](=O)[O-])cc2[nH]c1=O)C(=O)Nc1cc(Cl)c(Cl)cc1Cl | -16% | -2% | 8.05% | -16% | -7% | -5.45% | -7% | -15% | -6.05% | -25% | -6% | 6.65% | -16% | 2% | 23.9% | -4% | -13% | 26.1% |
| O=[N+]([O-])c1cnc(F)c(Br)c1 | 99% (active) | 99% (active) | 99.1% (active) | 99% (active) | 100% (active) | 99.2% (active) | 99% (active) | 99% (active) | 99.2% (active) | 98% (active) | 99% (active) | 98.7% (active) | 99% (active) | 99% (active) | 99.1% (active) | 99% (active) | 99% (active) | 99.3% (active) |
| C=CCOC(=O)C#CCCCC | -3% | 1% | -5.25% | 3% | 2% | 19.6% | -2% | 2% | 15.7% | -5% | 5% | 87.8% (active) | -1% | 11% | -12.8% | -1% | 6% | -12.3% |
| CC(C)=CCC(CC=C(C)C)c1ccncc1 (tested in a mixture with another compound) | 16% | 99% (active) | 99.2% (active) | 15% | 99% (active) | 99.5% (active) | -92% | 100% (active) | 99.5% (active) | 5% | 98% (active) | 99.4% (active) | 21% | 99% (active) | 98.8% (active) | 49% | 99% (active) | 99.5% (active) |
| CC(=O)OC(C)C1C2=C(C(=O)CC1(C)O)C(=O)c1c(ccc(-c3ccc4c(c3O)C(=O)C3=C(C4=O)C(C(C)OC(C)=O)C(C)(O)CC3=O)c1O)C2=O (configuration not stated) | 21% | 94% (active) | 72.8% (active) | 10% | 95% (active) | 79.6% (active) | 44% | 86% (active) | 76.5% (active) | 12% | 67% | 70.8% (active) | 13% | 85% (active) | 70.7% (active) | 28% | 94% (active) | 76.7% (active) |
